In PubChem BioAssay (NCATS):
Inconclusive results are not listed. Values without a mark were called inactive. Calls of active or inactive are those of the source. Calls come from the whole dose curve; as a rule, active = well fitted inhibition curve with a large enough effect; inconclusive = small, poorly fitted or top-dose-only effect; inactive = no such curve, though single readings can be large or run the other way.

test: qHTS for Inhibitors of ATXN expression: Validation (AID 588378); conditions: cell-based ATXN2 expression reporter assay, luminescence; series mostly up to 57.1 µM; activity change, negative = inhibition: at the top concentration; note: nearly all actives have a fitted effect of over 75% in size
How it was run: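 Cells: HEK293-ATXN2-FFLuc, phenol-red free DMEM, 2 h attachment. Compound pin-transfer, 24 h, 37 degrees C, 5% CO2. CellTiter-Fluor 30 min, Ex405/Em525; Bright-Glo 5 min, luminescence 2 s exposure.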
% is set by controls: 0 for no effect and ±100 for the full control effect; potency is the fitted concentration of half-maximal effect.

SMILES	activity change, negative = inhibition [%]	Potency
CNC(=O)c1cc2c(cn1)[nH]c1ccccc12	25	–
O=C1Nc2ccc(I)cc2/C1=C/c1cc(Br)c(O)c(Br)c1	-12	–
N#CC(C#N)=C(N)/C(C#N)=C/c1ccc(O)cc1	-9.42	–
CCCCCC(O)CCCC(=O)O (stereo unspecified)	-14.8	–
Cn1c(=O)[nH]c2ncn(C)c2c1=O	-15.6	–
CN1CCCC1CCOC(C)(c1ccccc1)c1ccc(Cl)cc1 (stereo unspecified)	–	12.6 µM (active)
CCCn1c(=O)c(C)cn2nc(N)nc12	-10.5	–
CN(C)S(=O)(=O)c1ccc2c(c1)/C(=C/c1cc3c([nH]1)CCCC3)C(=O)N2	24.8	–
Nc1ccc2c3c(cccc13)C(=O)NC2=O	-8.4	–
Cc1cc(Cn2cnc3c2C[C@@H](C(=O)O)N(C(=O)C(c2ccccc2)c2ccccc2)C3)ccc1N	-5.25	–
CN1CC(O)C(O)C(O)C1CO (stereo unspecified)	-4.82	–
CC#CCOC(=O)c1c(C)nc2sc3c(c2c1N)CCC(O)C3 (stereo unspecified)	-19.3	–
Cc1nc2n(c(=O)c1CCN1CCC(c3noc4cc(F)ccc34)CC1)CCCC2O (stereo unspecified)	-16	–
CCn1c(=O)[nH]c2cc(Cl)c(Cl)cc21	43.1	–
N[C@H](C(=O)O)[C@H](Cc1ccccc1)C(=O)O	0.744	–
CSC(=N)N	-8.71	–
CC(C)[C@@H]1CC[C@@H](C)C[C@@H]1P(=O)(c1ccccc1)c1ccccc1	-15.4	–
N[C@H](C(=O)O)[C@H]1C[C@@H]1C(=O)O	12.6	–
CC1=C(/C=C/C(C)=C/C=C/C(C)=C\C(=O)O)C(C)(C)CCC1	-0.906	–
COc1cc(CNC(=O)CCCCCCC(C)C)ccc1O	-22.6	–
Nc1nc2[nH]c(=O)cnc2c(=O)[nH]1	-8.33	–
COc1ccc(CCn2nnnc2C2(c3ccc(C)cc3)CC2)cc1	-11.8	–
Nc1ncnc2c1nc(Br)n2C1OC2COP(=O)(O)O[C@@H]2C1O (stereo partly specified)	15.3	–
CC(O)C(O)[C@H]1CNc2nc(N)[nH]c(=O)c2N1 (stereo partly specified)	2.67	–
N=S(=O)(O)Cc1noc2ccccc12	-1.56	–
CC(N)(Cc1ccc(O)c(O)c1)C(=O)O (stereo unspecified)	-29.2	–
